The panel holds about 83,000 compounds, 20% with a hit somewhere; the sample as a whole holds those more often.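 Testing used 96-well plates and a 48-hour single-concentration exposure. Example: -40 means 40% of the starting cells died.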 A number with no mark means an inactive call. Calls of active or inactive are those of the source. The calls were made as follows: active = growth percent below 10; inactive = the rest.
What was measured:
Assay in all cases: NCI-60 one-dose screen, 48 h (100 = growth as untreated, 0 = no growth, -100 = all killed)
Conditions in all cases: 10 µM unless noted
NCI-H23 lung = system: NCI-H23 lung
NCI-H322M lung = system: NCI-H322M lung
HOP-62 NSCLC = system: HOP-62 NSCLC
NCI-H460 lung = system: NCI-H460 lung
HOP-92 NSCLC = system: HOP-92 NSCLC
NCI-H522 lung = system: NCI-H522 lung
A549/ATCC NSCLC = system: A549/ATCC NSCLC
786-0 renal = system: 786-0 renal
COLO 205 colon = system: COLO 205 colon

Compound	growth (NCI-H23 lung)	growth (NCI-H322M lung)	growth (HOP-62 NSCLC)	growth (NCI-H460 lung)	growth (HOP-92 NSCLC)	growth (NCI-H522 lung)	growth (A549/ATCC NSCLC)	growth (786-0 renal)	growth (COLO 205 colon)
CC(Br)C(OC(=O)c1ccccc1Cl)c1cc2c(cc1Br)OCO2 (stereo not drawn)	78.3%	82.7%	108%	91.8%	68.5%	87.9%	91.5%	80.7%	126%
O=C(O)c1cccc([N+](=O)[O-])c1/C=C/c1ccccc1	102%	90.5%	92.6%	103%	112%	116%	104%	98.1%	98.9%
O=S(=O)(NCCCNc1cc(-c2cn(-c3ccccc3)nc2-c2cccc(O)c2)ccn1)c1ccc(C(F)(F)F)cc1	43.9%	49.8%	50.9%	22.2%	29%	69.7%	35.1%	-8.06% (active)	-57.3% (active)
C/C(=C\c1csc(C)n1)[C@@H]1C[C@@H]2O[C@]2(C)CCC[C@H](C)[C@H](O)[C@@H](C)C(=O)C(C)(C)[C@@H](O)CC(=O)N1	-70% (active)	-83.3% (active)	-69.5% (active)	-85.5% (active)	-47.2% (active)	-81.4% (active)	-79.8% (active)	-22.5% (active)	-62.5% (active)
Nc1cccc2c1CN(C1CCC(=O)NC1=O)C2=O (stereo not drawn)	99.4%	111%	106%	102%	22.6%	56%	106%	107%	111%
COc1ccc(C2CC(=O)Nc3c2c(C)nn3-c2nc3ccccc3[nH]2)cc1OC (stereo not drawn)	48.7%	75.9%	67.8%	63.7%	89.3%	98.2%	61.1%	87.5%	106%
COc1cc(NC(=O)c2cc3ccccc3nc2Nc2ccc(F)cc2)cc(OC)c1OC	39.8%	65.8%	83.2%	40.3%	28.5%	49.8%	42.8%	53.5%	38%
Nc1ccc(S(=O)(=O)c2ccc(Cl)cc2)cc1	97.9%	91.4%	97.8%	96%	93.4%	89.7%	86.6%	99%	109%
O=C1OC(c2ccccc2)=N/C1=C\c1ccc([N+](=O)[O-])cc1	100%	96.2%	90.1%	94.6%	87.1%	94.9%	120%	98.6%	109%
O=C(C[N+](=O)[O-])c1ccc(Cl)cc1	104%	112%	104%	111%	101%	109%	106%	98.5%	116%
Cn1c(C(N)=O)cc2c1-c1nc(NC3CCCCC3)ncc1CCC2	93.7%	110%	90%	94.3%	6.02% (active)	94.9%	92.2%	91.2%	113%
CCCCCCCCCN1C(=O)/C(=c2\sc3n(c2=O)C2C(NN=3)N(CC)C(=O)N2CC)c2ccccc21 (stereo not drawn)	10.1%	77%	45.1%	46.1%	44.5%	26.8%	56%	78.4%	93.3%
Cc1ccc(S(=O)(=O)N2CCC(C(=O)Nc3ccc(F)cc3F)CC2)cc1	95.8%	112%	96.2%	107%	82.2%	102%	91.8%	89.9%	99.3%
O=S(=O)(NCCCNc1nccc(-c2c(-c3ccc(F)c(O)c3)nc3sccn23)n1)c1ccc(Cl)cc1	80%	98.6%	96.6%	86.3%	74.3%	57.5%	76.9%	110%	42.6%
Cc1oc2ncnc(Nc3ccccc3)c2c1C(=O)NCCO	92%	108%	99%	98.6%	88.6%	96.6%	98.1%	98.7%	100%
COc1ccc(NC(=O)/N=c2\oc3c(OC)cccc3cc2-c2cc3ccccc3[nH]2)cc1	53.2%	74%	22.6%	49.4%	-9.99% (active)	76.3%	55.7%	10.7%	97.8%
N#Cc1c(NC(=O)c2ccc([N+](=O)[O-])o2)[n+]([O-])c2cc(F)c(F)cc2[n+]1[O-]	99%	119%	123%	110%	96.6%	101%	116%	110%	132%
COc1ccc(-c2nnc(COc3ccc(NS(=O)(=O)c4ccc(OC)cc4)cc3F)o2)cc1	56.6%	83.6%		77.8%	70.9%	49.2%	62.8%	74.8%	70.6%
CCn1c(=O)c2c(=O)c3c4c(oc3oc2c2ccccc21)C(=O)c1ccccc1C4=O	66.8%	97.7%		83.7%	50.8%	65.5%	82.4%	105%	110%
CCN(CC)CCCC(C)N=c1cc(Nc2cc(=NC(C)CCCN(CC)CC)c3cc(OC)ccc3o2)oc2ccc(OC)cc12 (stereo not drawn)	-43.3% (active)	-38.4% (active)	-41.6% (active)	-38.7% (active)	-29.9% (active)	-78.6% (active)	-48.6% (active)	-7.34% (active)	-96.2% (active)

Reference: PubChem BioAssay (NCI)
